Results reported in the supplement of paper PMC12669032.

Experiments:
Test in all cases: growth AUC relative to DMSO control (median of replicates) (fraction); higher = more growth (less inhibition), active = hit call of the paper
Settings in all cases: 20 µM; 24 h;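 active = AUC reduced over 20% with Padj below 0.05 in at least 2 of 3 replicates; inactive = otherwise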
Coprococcus comes = test system: Coprococcus comes
Procedure, shortened: (§1)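 Area under the growth curve was normalised to the plate median of solvent-only wells, except on the industrial chemical plate, where row and column medians were used. Curves came from gut bacterial monocultures grown anaerobically at 37 °C in mGAM with 20 µM compound (1% DMSO), starting at OD600 0.05 and read at OD600 every hour for 24 h. The minimum OD of each curve was set to 0, and values are medians of three biological replicates grown on separate days.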

Escherichia coli ED1a = test system: Escherichia coli ED1a
Procedure, shortened: as §1

Escherichia coli IAI1 = test system: Escherichia coli IAI1
Procedure, shortened: as §1

Eubacterium rectale = test system: Eubacterium rectale
Procedure, shortened: as §1

[1] = test system: Fusobacterium nucleatum subsp. animalis
Procedure, shortened: as §1

Lactobacillus gasseri = test system: Lactobacillus gasseri
Procedure, shortened: as §1

Lactobacillus paracasei = test system: Lactobacillus paracasei
Procedure, shortened: as §1

Odoribacter splanchnicus = test system: Odoribacter splanchnicus
Procedure, shortened: as §1

[2] = test system: Parabacteroides distasonis
Procedure, shortened: as §1

Parabacteroides merdae = test system: Parabacteroides merdae
Procedure, shortened: as §1

Roseburia intestinalis = test system: Roseburia intestinalis
Procedure, shortened: as §1

Streptococcus salivarius = test system: Streptococcus salivarius
Procedure, shortened: as §1

Measured: growth AUC

COP(=S)(OC)Oc1cc(Cl)c(Cl)cc1Cl
inactive: Coprococcus comes 0.979 | Escherichia coli ED1a 1 | Escherichia coli IAI1 0.971 | Eubacterium rectale 0.945 | [1] 1.06 | Lactobacillus gasseri 1 | Lactobacillus paracasei 1.02 | Odoribacter splanchnicus 0.88 | [2] 0.936 | Parabacteroides merdae 0.983 | Roseburia intestinalis 0.966 | Streptococcus salivarius 0.994

O=C(O)CCl
inactive: Coprococcus comes 0.98 | Escherichia coli ED1a 0.995 | Escherichia coli IAI1 0.984 | Eubacterium rectale 0.974 | [1] 0.929 | Lactobacillus gasseri 1.03 | Lactobacillus paracasei 1.03 | Odoribacter splanchnicus 0.986 | [2] 0.949 | Parabacteroides merdae 1.02 | Roseburia intestinalis 0.962 | Streptococcus salivarius 0.979

FC(F)C(F)(F)OCC(Cn1cncn1)c1ccc(Cl)cc1Cl (stereo not given)
inactive: Coprococcus comes 0.979 | Escherichia coli ED1a 0.972 | Escherichia coli IAI1 0.966 | Eubacterium rectale 0.804 | [1] 1.02 | Lactobacillus gasseri 0.912 | Lactobacillus paracasei 0.841 | Odoribacter splanchnicus 0.981 | [2] 0.951 | Parabacteroides merdae 0.932 | Roseburia intestinalis 0.956 | Streptococcus salivarius 0.996

CCNC(=O)NC(=O)/C(C#N)=N/OC
inactive: Coprococcus comes 1.05 | Escherichia coli ED1a 1.04 | Escherichia coli IAI1 1.02 | Eubacterium rectale 0.919 | [1] 1.2 | Lactobacillus gasseri 1.06 | Lactobacillus paracasei 0.94 | Odoribacter splanchnicus 1.02 | [2] 1.04 | Parabacteroides merdae 1.01 | Roseburia intestinalis 1.16 | Streptococcus salivarius 0.949

CCOC1Oc2ccc(OS(C)(=O)=O)cc2C1(C)C (stereo not given)
inactive: Coprococcus comes 0.943 | Escherichia coli ED1a 0.949 | Escherichia coli IAI1 0.964 | Eubacterium rectale 1.16 | [1] 0.903 | Lactobacillus gasseri 0.891 | Lactobacillus paracasei 0.98 | Odoribacter splanchnicus 1.15 | [2] 0.879 | Parabacteroides merdae 0.927 | Roseburia intestinalis 0.924 | Streptococcus salivarius 0.964

Cc1cc(C)nc(NC(=O)NS(=O)(=O)c2ccccc2C(=O)OC2COC2)n1
inactive: Coprococcus comes 0.97 | Escherichia coli ED1a 0.986 | Escherichia coli IAI1 0.983 | Eubacterium rectale 1.07 | [1] 1.02 | Lactobacillus gasseri 0.884 | Lactobacillus paracasei 1.08 | Odoribacter splanchnicus 1.01 | [2] 1.02 | Parabacteroides merdae 0.997 | Roseburia intestinalis 0.985 | Streptococcus salivarius 0.909

CCOP(=O)(OCC)Oc1ccc([N+](=O)[O-])cc1
inactive: Coprococcus comes 1.03 | Escherichia coli ED1a 0.988 | Escherichia coli IAI1 1.03 | Eubacterium rectale 0.91 | [1] 1.06 | Lactobacillus gasseri 1.02 | Lactobacillus paracasei 1.04 | Odoribacter splanchnicus 1.05 | [2] 0.999 | Parabacteroides merdae 0.986 | Roseburia intestinalis 1.03 | Streptococcus salivarius 1.01

CCN(CC)C(=O)SCc1ccc(Cl)cc1
inactive: Coprococcus comes 0.966 | Escherichia coli ED1a 1.01 | Escherichia coli IAI1 1.01 | Eubacterium rectale 0.921 | [1] 0.957 | Lactobacillus gasseri 1.08 | Lactobacillus paracasei 0.879 | Odoribacter splanchnicus 0.937 | [2] 0.943 | Parabacteroides merdae 0.972 | Roseburia intestinalis 0.983 | Streptococcus salivarius 0.986

Nc1ccc(Cl)cc1Cl
inactive: Coprococcus comes 1.03 | Escherichia coli ED1a 1.01 | Escherichia coli IAI1 1 | Eubacterium rectale 1.01 | [1] 1.11 | Lactobacillus gasseri 1.02 | Lactobacillus paracasei 0.976 | Odoribacter splanchnicus 1.1 | [2] 1.02 | Parabacteroides merdae 1.01 | Roseburia intestinalis 1.02 | Streptococcus salivarius 1.03

C[C@@H](Oc1ccc(Oc2ccc(C(F)(F)F)cn2)cc1)C(=O)O
inactive: Coprococcus comes 1.03 | Escherichia coli ED1a 1 | Escherichia coli IAI1 1 | Eubacterium rectale 1.06 | [1] 1.06 | Lactobacillus gasseri 0.867 | Lactobacillus paracasei 1.02 | Odoribacter splanchnicus 1.03 | [2] 1.01 | Parabacteroides merdae 1.07 | Roseburia intestinalis 0.99 | Streptococcus salivarius 1.05

CCOP(=O)(OCC)O/C(=C/Br)c1ccc(Cl)cc1Cl
inactive: Coprococcus comes 1.01 | Escherichia coli ED1a 0.976 | Escherichia coli IAI1 0.973 | Eubacterium rectale 1.04 | [1] 0.996 | Lactobacillus gasseri 0.976 | Lactobacillus paracasei 0.996 | Odoribacter splanchnicus 1.02 | Parabacteroides merdae 0.898 | Roseburia intestinalis 0.995 | Streptococcus salivarius 0.975
active: [2] 0.547

CCOC(=O)c1cn2nc(OP(=S)(OCC)OCC)cc2nc1C
active: Odoribacter splanchnicus 0.692 | [2] 0.662
inactive: Coprococcus comes 0.952 | Escherichia coli ED1a 0.981 | Escherichia coli IAI1 0.97 | Eubacterium rectale 1.13 | [1] 0.938 | Lactobacillus gasseri 0.908 | Lactobacillus paracasei 0.911 | Parabacteroides merdae 0.909 | Roseburia intestinalis 0.981 | Streptococcus salivarius 0.981

CN(C)C(=O)Nc1ccc(Cl)cc1
inactive: Coprococcus comes 0.985 | Escherichia coli ED1a 1.01 | Escherichia coli IAI1 0.97 | Eubacterium rectale 0.996 | [1] 1.02 | Lactobacillus gasseri 1.05 | Lactobacillus paracasei 1.03 | Odoribacter splanchnicus 0.963 | [2] 0.938 | Parabacteroides merdae 1 | Roseburia intestinalis 0.979 | Streptococcus salivarius 0.971

CC1=NNC(=O)N(/N=C/c2cccnc2)C1
inactive: Coprococcus comes 1.02 | Escherichia coli ED1a 0.993 | Escherichia coli IAI1 0.991 | Eubacterium rectale 1 | [1] 1.02 | Lactobacillus gasseri 1.01 | Lactobacillus paracasei 0.988 | Odoribacter splanchnicus 1.03 | [2] 1.01 | Parabacteroides merdae 0.996 | Roseburia intestinalis 1.01 | Streptococcus salivarius 1.04

CC(C)(C)C(O)/C(=C/c1ccc(Cl)cc1Cl)n1cncn1 (mixture of isomers)
inactive: Coprococcus comes 0.959 | Escherichia coli ED1a 0.983 | Escherichia coli IAI1 0.979 | Eubacterium rectale 0.992 | [1] 1 | Lactobacillus gasseri 0.836 | Lactobacillus paracasei 0.997 | Odoribacter splanchnicus 0.86 | [2] 0.938 | Parabacteroides merdae 0.907 | Roseburia intestinalis 0.929 | Streptococcus salivarius 0.945

CC1(C)CON(Cc2ccccc2Cl)C1=O
inactive: Coprococcus comes 1.01 | Escherichia coli ED1a 0.965 | Escherichia coli IAI1 1.02 | Eubacterium rectale 1.12 | [1] 1.05 | Lactobacillus gasseri 0.837 | Lactobacillus paracasei 1.05 | Odoribacter splanchnicus 0.899 | [2] 0.838 | Parabacteroides merdae 0.985 | Roseburia intestinalis 0.896 | Streptococcus salivarius 0.87

Cc1ccccc1[N+](=O)[O-]
inactive: Coprococcus comes 1 | Escherichia coli ED1a 0.997 | Escherichia coli IAI1 0.992 | Eubacterium rectale 1 | [1] 1.03 | Lactobacillus gasseri 1.02 | Lactobacillus paracasei 0.999 | Odoribacter splanchnicus 0.994 | [2] 1.06 | Parabacteroides merdae 0.995 | Roseburia intestinalis 0.969 | Streptococcus salivarius 1.01

CC(Cc1ccc(C(C)(C)C)cc1)CN1CCCCC1 (stereo not given)
inactive: Coprococcus comes 0.931 | Escherichia coli ED1a 0.998 | Escherichia coli IAI1 0.932 | Eubacterium rectale 1.03 | [1] 1.02 | Lactobacillus gasseri 0.988 | Lactobacillus paracasei 1.03 | Odoribacter splanchnicus 1.05 | [2] 0.946 | Parabacteroides merdae 0.997 | Roseburia intestinalis 0.976 | Streptococcus salivarius 1

CCOP(=S)(OCC)SCn1nnc2ccccc2c1=O
active: [2] 0.707
inactive: Coprococcus comes 1.01 | Escherichia coli ED1a 1.01 | Escherichia coli IAI1 1.03 | Eubacterium rectale 1.02 | [1] 1.09 | Lactobacillus gasseri 1.01 | Lactobacillus paracasei 1.05 | Odoribacter splanchnicus 0.926 | Parabacteroides merdae 0.946 | Roseburia intestinalis 1.11 | Streptococcus salivarius 0.993

CCc1ccc(C(=O)NN(C(=O)c2cc(C)cc(C)c2)C(C)(C)C)cc1
inactive: Coprococcus comes 0.987 | Escherichia coli ED1a 1.01 | Escherichia coli IAI1 0.999 | Eubacterium rectale 0.937 | [1] 0.882 | Lactobacillus gasseri 0.98 | Lactobacillus paracasei 1.04 | Odoribacter splanchnicus 0.926 | [2] 1.03 | Parabacteroides merdae 0.945 | Roseburia intestinalis 0.945 | Streptococcus salivarius 0.952

CS/C(C)=N/OC(=O)N(C)SN(C)C(=O)O/N=C(\C)SC
inactive: Coprococcus comes 0.98 | Escherichia coli ED1a 1.02 | Escherichia coli IAI1 1.01 | Eubacterium rectale 1.17 | [1] 1.04 | Lactobacillus gasseri 1.05 | Lactobacillus paracasei 0.941 | Odoribacter splanchnicus 1.04 | [2] 1.03 | Parabacteroides merdae 1.03 | Roseburia intestinalis 1.01 | Streptococcus salivarius 0.955

OC(c1ccc(Cl)cc1)(c1ccc(Cl)cc1)C(Cl)(Cl)Cl
inactive: Coprococcus comes 1.01 | Escherichia coli ED1a 0.998 | Escherichia coli IAI1 1.03 | Eubacterium rectale 0.805 | [1] 0.977 | Lactobacillus paracasei 1.01 | Roseburia intestinalis 0.891 | Streptococcus salivarius 0.874
active: Lactobacillus gasseri 0.162 | Odoribacter splanchnicus 0.687 | [2] 0.0387 | Parabacteroides merdae 0.777

CC(C)=CC1C(C(=O)OC(C#N)c2cccc(Oc3ccccc3)c2)C1(C)C (mixture of isomers)
inactive: Coprococcus comes 0.983 | Escherichia coli ED1a 1 | Escherichia coli IAI1 0.967 | Eubacterium rectale 0.965 | [1] 0.921 | Lactobacillus gasseri 0.921 | Lactobacillus paracasei 1.23 | Odoribacter splanchnicus 1.01 | [2] 1 | Parabacteroides merdae 1 | Roseburia intestinalis 0.893 | Streptococcus salivarius 0.988

COP(=S)(OC)Oc1nc(Cl)c(Cl)cc1Cl
inactive: Coprococcus comes 0.978 | Escherichia coli ED1a 0.986 | Escherichia coli IAI1 0.997 | Eubacterium rectale 0.913 | [1] 0.94 | Lactobacillus gasseri 1.07 | Lactobacillus paracasei 0.989 | Odoribacter splanchnicus 0.942 | [2] 0.937 | Parabacteroides merdae 0.951 | Roseburia intestinalis 1 | Streptococcus salivarius 1.02

CCNc1nc(NC(C)C(C)C)nc(SC)n1 (stereo not given)
inactive: Coprococcus comes 0.977 | Escherichia coli ED1a 0.979 | Escherichia coli IAI1 0.991 | Eubacterium rectale 0.89 | [1] 0.997 | Lactobacillus gasseri 1.06 | Lactobacillus paracasei 0.81 | Odoribacter splanchnicus 0.954 | [2] 1.04 | Parabacteroides merdae 0.992 | Roseburia intestinalis 1.04 | Streptococcus salivarius 0.97
